# NOMO-1 viab = NOMO-1 AML cell viability reduction, primary screen, STK33 inhibitor project, CellTiter-Glo luminescence. NOMO-1 AML viability, 72 h. inhibition, % (test concentration not listed). 37,000 compounds, 7.5% hits; in the data active means inhibition above about 80%
# PD-1 reverse act = activators reversing PD-1 mediated T-cell inhibition, primary screen, luminescence, primary human CD4 T cells, PD-L1 beads; CellTiter-Glo 96 h; activation, % (concentration not given with the values); 29,000 tested, under 10 active; AID 2316, 2010; call rule not given here;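 further: 0% = median vehicle wells and 100% = positive control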
# STK33 kin inh = STK33 kinase inhibitors, primary screen, biochemical, luminescence, ADP-Glo, MBP substrate. Serine/threonine-protein kinase 33 (Homo sapiens), Q9BYT3. inhibition, % at 12.5 µM. 27,000 compounds, 0.44% hits. AID 2322, 2010; in the data active means inhibition above about 20%
# Target sequence (Q9BYT3 whole entry, looked up): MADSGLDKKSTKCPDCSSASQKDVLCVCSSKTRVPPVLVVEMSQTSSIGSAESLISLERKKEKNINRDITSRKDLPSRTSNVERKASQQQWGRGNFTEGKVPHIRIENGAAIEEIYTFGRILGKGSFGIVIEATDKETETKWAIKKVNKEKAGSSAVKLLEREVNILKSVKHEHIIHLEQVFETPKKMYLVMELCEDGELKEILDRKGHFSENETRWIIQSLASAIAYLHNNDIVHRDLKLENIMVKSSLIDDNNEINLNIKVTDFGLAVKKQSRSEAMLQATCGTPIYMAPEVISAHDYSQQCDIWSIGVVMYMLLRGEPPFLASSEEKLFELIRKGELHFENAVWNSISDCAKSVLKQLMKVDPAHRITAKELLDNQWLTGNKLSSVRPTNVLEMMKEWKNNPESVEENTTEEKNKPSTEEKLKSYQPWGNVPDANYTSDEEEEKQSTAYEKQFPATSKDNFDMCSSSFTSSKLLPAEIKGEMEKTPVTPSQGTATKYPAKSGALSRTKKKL
# * marks the source's active call; other numbers are inactive results; u = inconclusive; x = no result given. This is one part of a sample in which hits are shown more often than they occur.
SMILES,NOMO-1 viab,PD-1 reverse act,STK33 kin inh
CC(C)NC(=O)Nc1cccc2c1O[C@H](CN(C)Cc1ccc(Oc3ccccc3)cc1)[C@@H](C)CN([C@H](C)CO)C2=O,89*,-3,x
COc1ccc(C2C(C(=O)Nc3cc(OC)c(Cl)cc3OC)=C(C)Nc3ncnn32)c(OC)c1 (centres undefined),-12,-4,0
O=C(NCc1ccccn1)c1nn2c(C(F)(F)F)cc(-c3ccccc3)nc2c1Cl,3,0,0
COC(=O)CNC(=O)c1cn(-c2ccccc2)nc1-c1cc2ccccc2oc1=O,111*,x,-3
CC(=O)Nc1nonc1-c1nc2ccccc2n1Cc1cccc2ccccc12,118*,x,0
c1cc(-c2nn[nH]n2)ccc1OCc1nn[nH]n1,3,-1,-2
C[C@@H]1CCCCO[C@H](CN(C)S(=O)(=O)c2ccc(F)cc2)[C@@H](C)CN([C@H](C)CO)C(=O)c2cc(NC(=O)Nc3ccc(F)cc3)ccc2O1,43,-2,5
C[C@@H]1CN([C@@H](C)CO)C(=O)c2cccc(NC(=O)CCCCCC(=O)Nc3ccccc3N)c2O[C@@H]1CN(C)S(=O)(=O)c1ccccc1,104*,-4,x
O=C(CC1(O)C(=O)N(Cc2ccccc2)c2ccc(Br)cc21)c1ccco1 (centres undefined),114*,-9,0
CS(=O)(=O)N(CC(=O)Nc1ccc(Br)cc1)c1cccc(C(F)(F)F)c1,46,-5,-1
N#C/C(=C\c1ccsc1)S(=O)(=O)c1ccc(C(F)(F)F)cn1,26,-1,x
COc1ccc([N+](=O)[O-])cc1NC(=O)c1cc(-c2ccccn2)nc2ccc(C)cc12,58,0,1
CC1(C)CCc2cc(-c3ccn(S(=O)(=O)c4ccc(Cl)cc4)n3)ccc2O1,68,-1,x
O=C(CC1(O)C(=O)N(Cc2ccccc2)c2ccc(Br)cc21)c1ccccc1[N+](=O)[O-] (centres undefined),100*,-1,-2
CCNC(=S)NCC1CC1,-9,2,x
C[C@H](CO)N1C[C@H](C)[C@H](CN(C)S(C)(=O)=O)Oc2ccc(NC(=O)Nc3ccc(C(F)(F)F)cc3)cc2CC1=O,98*,-1,-2
C[C@H](CO)N1C[C@H](C)[C@@H](CN(C)Cc2ccc(C(=O)Nc3ccccc3N)cc2)Oc2ccc(NC(=O)Nc3ccc(F)cc3)cc2C1=O,31,0,x
CCOc1ccc(C(Nc2cccnc2)c2cc(Cl)c3cccnc3c2O)cc1 (centres undefined),115*,x,5
O=C(CCN1C(=O)c2ccccc2C1=O)Nc1ccc(Nc2ccccc2)cc1,70,x,-2
CCOC(=O)CSc1nc(Nc2ccc(OC)cc2)c2cnc(N(CC)CC)nc2n1,120*,-5,1
COc1cc(NC(=O)COc2cc(Cl)c(Cl)cc2Cl)ccc1NC(=O)c1cc2ccccc2o1,u,-4,3
COc1ccc(NC(=O)Nc2cccc3c2O[C@H](CN(C)Cc2ccc(C(F)(F)F)cc2)[C@H](C)CN([C@@H](C)CO)C3=O)cc1,47,0,x
COc1ccc(CN(C)C[C@@H]2Oc3c(NC(=O)Nc4ccc5c(c4)OCO5)cccc3C(=O)N([C@@H](C)CO)C[C@H]2C)cc1,87*,x,x
C[C@H](CO)N1C[C@H](C)[C@@H](CN(C)Cc2ccc(-c3ccccc3)cc2)Oc2c(NC(=O)Nc3ccc(F)cc3)cccc2C1=O,36,0,x
CC(=O)N[C@@H](Cc1ccccc1)C(=O)NN,-17,2,x
SMILES,NOMO-1 viab,PD-1 reverse act,STK33 kin inh
Cc1sc(NC(=O)COc2ccc(Cl)cc2Cl)c(C(N)=O)c1C,46,x,-10
O=[N+]([O-])c1ccc(OCc2nc(-c3ccccn3)no2)cc1,0,-1,5
Cc1cc(N(CC(=O)Nc2ccc(Cl)cc2C)S(C)(=O)=O)ccc1Br,87*,1,7
CC(C)=CCc1c(O)cc(O)c2c1OC(c1ccc(O)c(O)c1)CC2=O (centres undefined),x,x,4
COc1ccc(S(=O)(=O)Nc2ccc3c(c2)CC(=O)N([C@@H](C)CO)C[C@H](C)[C@@H](CN(C)Cc2ccc(C(=O)Nc4ccccc4N)cc2)O3)cc1,45,-1,x
Cc1ccc(S(=O)(=O)Nc2ccc3c(c2)C(=O)N([C@H](C)CO)C[C@H](C)[C@H](CN(C)Cc2ccc(C(F)(F)F)cc2)OCCCC[C@@H](C)O3)cc1,126*,-7,4
Cc1cc(C(=O)Nc2cccc3c2O[C@@H](CN(C)Cc2ccccc2)[C@@H](C)CN([C@H](C)CO)C3=O)n(C)n1,9,0,x
O=C1NCN(c2ccccc2)C12CCN(CCCC(c1ccc(F)cc1)c1ccc(F)cc1)CC2,114*,x,3
Cc1cc(C)nc(Nc2n[nH]c(COc3cccc4cccnc34)n2)n1,14,1,3
CN(Cc1nc(-c2cccc([N+](=O)[O-])c2)no1)S(=O)(=O)c1ccccc1,-9,x,0
C[C@H](CO)N1C[C@H](C)[C@H](CN(C)Cc2ccccc2)Oc2ccc(NC(=O)Nc3ccccc3)cc2C1=O,13,2,-1
COc1ncnc(OC)c1C,0,5,2
C[C@@H]1CN([C@@H](C)CO)C(=O)c2cccc(NC(=O)c3ccc(-c4nccs4)cc3)c2O[C@H]1CN(C)Cc1ccc(Oc2ccccc2)cc1,111*,-1,x
COc1ccc(OC)c(-c2cc(C(=O)NCCc3ccccc3OC)c3ccccc3n2)c1,44,-4,-1
Cc1nnc(SCC(=O)Nc2ccc(Br)cc2Cl)s1,-10,x,-6
COc1ccc(CN(C)C[C@@H]2Oc3ccc(NS(=O)(=O)c4ccc(OC)cc4)cc3CC(=O)N([C@H](C)CO)C[C@H]2C)cc1,11,-2,-6

# High-throughput results: PubChem BioAssay, Broad Institute
